Laboratory results published in ChEMBL document CHEMBL3988442, “University of Dundee, Small-Polar-MMV Screening Library” (2021).

Assays:
[1] = target: T1, Aspartate--tRNA(Asp/Asn) ligase (Mycobacterium tuberculosis (strain ATCC 25618 / H37Rv)) (UniProt P9WFW3); assay: Assay for Asp RNA synthetase-1 from Mycobacterium tuberculosis; assay type: functional; set-up: scale not given: direction of the effect not stated beside the values; details: 30 µM; also: in the data most compounds retested in dose-response had high values
T1 sequence (whole entry): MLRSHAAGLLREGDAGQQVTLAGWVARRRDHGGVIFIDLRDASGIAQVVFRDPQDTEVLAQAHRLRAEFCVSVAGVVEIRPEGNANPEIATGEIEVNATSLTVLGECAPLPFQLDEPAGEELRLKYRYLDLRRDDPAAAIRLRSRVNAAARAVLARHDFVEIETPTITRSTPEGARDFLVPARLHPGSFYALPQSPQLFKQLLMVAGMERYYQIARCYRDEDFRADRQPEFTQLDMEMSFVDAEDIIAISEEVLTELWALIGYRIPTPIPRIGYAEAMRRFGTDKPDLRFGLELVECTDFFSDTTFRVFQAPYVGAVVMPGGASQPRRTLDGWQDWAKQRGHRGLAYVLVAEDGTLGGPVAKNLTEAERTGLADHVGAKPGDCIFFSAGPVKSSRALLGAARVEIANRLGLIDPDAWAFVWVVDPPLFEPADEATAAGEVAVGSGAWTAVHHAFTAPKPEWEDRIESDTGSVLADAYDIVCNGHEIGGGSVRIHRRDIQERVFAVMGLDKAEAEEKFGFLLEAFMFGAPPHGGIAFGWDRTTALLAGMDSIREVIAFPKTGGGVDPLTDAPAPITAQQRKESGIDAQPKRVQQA

[2] = target: Shiga toxin 2 (Escherichia coli O157:H7) (UniProt P09385+P09386); assay: E. coli 0.157:H7 Shiga Toxin SOP - stx2 screening assay; assay type: functional; set-up: scale not given: direction of the effect not stated beside the values; details: 30 µM

SMILES	Percent Effect [1]	Percent Effect [2]
CC(C)N(C)S(=O)(=O)N(C)Cc1ccc2c(c1)OCO2	-7.16%	-23.7%
Cc1cc2n(n1)CC(CNC1CCN(Cc3ccccc3C)CC1)CN2 (configuration not stated)	4.64%	-38.1%
CC1N(CC2CC2)C(=O)COC12CCN(Cc1nccs1)CC2 (configuration not stated)	-0.821%	-13.9%
Cc1ccc(-c2cc(CN3CCOC(Cn4cncn4)C3)on2)cc1 (configuration not stated)	1.83%	-14%
CN(C)CC1CN(c2cnc3ccccc3n2)CCO1 (configuration not stated)	-3.4%	-17.5%
O=C(NCC1CC1)[C@H]1C[C@H]2OCC[C@H]2N(Cc2ccsc2)C1	4.96%	13.4%
COc1cccc(C(=O)NS(=O)(=O)c2cccc(C#N)c2)c1OC	0.0291%	2.55%
O=C(c1cccn1Cc1cccs1)N1CCN(C2CC2)CC1	-1.4%	-1.86%
Cc1cncc(C2CCCN(C(=O)c3ccc(C)[nH]c3=O)C2)n1 (configuration not stated)	0.25%	-13%
Cc1nc(Cn2nc(C3CCNCC3)n(Cc3ccccc3)c2=O)no1	-2.53%	-3.49%
O=C(NCc1cc[nH]n1)NCC(c1ccccc1Cl)N1CCCC1 (configuration not stated)	5.68%	4.8%
Cn1cc(CN2CCCN(C(=O)c3ccc4c(c3)COC4)CC2)cn1	-0.281%	30.1%
CC(C)(C)c1ncc2c(n1)CN(C(=O)c1ccc(-c3nc[nH]n3)cc1)C2	-2.37%	-62.9%
CS(=O)(=O)NCc1n[nH]c2c1CCN(C(=O)c1ccsc1)C2	9.64%	-7.46%
O=C(NCCCN1CCCC1=O)Nc1ccc(Br)cc1Cl	-2.15%	-11%
Cc1occc1C(=O)N1CCC2(CC1)C(c1cnn(C)c1)CC(=O)N2C (configuration not stated)	2.49%	-8.78%
CCn1ccnc1CN1CCN(Cc2ccc(C#N)cc2)CC1	-0.278%	-29.2%
c1ncn(CC2CCCN2Cc2cn3ccsc3n2)n1 (configuration not stated)	-3.37%	-3.31%
CCN1CCC(CNC(=O)C2(c3cccc(C)c3)CC2)C1 (configuration not stated)	2.87%	1.34%
Cc1cnn(C2CN(CC(=O)Nc3cccnc3)C2)c1	3.91%	11%
CN(C)CC(=O)N1CCC2(CCN(Cc3ccccn3)C2=O)C1 (configuration not stated)	-3.07%	9.53%
O=C(c1ccc(O)c(Cl)c1)N1CCC(c2n[nH]c(C3CC3)n2)CC1	-0.597%	0.843%
Cc1cccc(C)c1OCCC(=O)N1CCC(c2nncn2C)CC1	-2.43%	-9.22%
CCN1C(=O)C2(CCOCC2)c2cc(NC(=O)c3ccco3)ccc21	-3.45%	-26.8%
COCc1cnc2n1CCN(C(=O)C1=CCCCC1)C2C (configuration not stated)	-0.348%	-61.5%
COc1ccc(-c2nnc(SC(C)C(=O)NCC(C)C)[nH]2)c(OC)c1 (configuration not stated)	7.67%	8.94%

SMILES	Percent Effect [1]	Percent Effect [2]
O=C(O)c1cc(NS(=O)(=O)c2cccc(Cl)c2F)ccc1Cl	0.425%	20.1%
Cc1csc(CNC(=O)NC2CCN(c3ncccn3)CC2)n1	2.39%	-1.46%
COCC(=O)N(C)Cc1ccc(Cl)c(Cl)c1	-3.56%	2.03%
CC(=O)N1CCN(CCNS(=O)(=O)c2ccc(C)c(F)c2)CC1	-1.95%	5.72%
CC(=O)N1CCCN(C(=O)NCCc2ccc(Cl)s2)CC1	-3.04%	-19.8%
CC(=O)NCCNC(=O)c1sc(-c2ccc(Cl)s2)nc1C	7.28%	8.5%
Cc1nc(C)n(CC2CCCN2Cc2ccn(-c3ccccc3)n2)n1 (configuration not stated)	0.0463%	-14.6%
CCn1cc(N2Cc3nc(N4CCOCC4)ncc3C2=O)cn1	-3.92%	-20.5%
O=C(Nc1ccccc1F)N1CCN(Cc2noc(C3CC3)n2)CC1	1.99%	-11.6%
CC(C)CCN1CN=C(NS(=O)(=O)c2ccc(F)cc2)NC1	-1.13%	-27.2%
Cn1cc(CN2CCCC3(CCCN3S(C)(=O)=O)C2)cn1 (configuration not stated)	6.18%	-11.1%
N#Cc1ccc(OC2CCN(C(=O)c3ccc4c(c3)OCO4)CC2)nc1	-8.83%	-32.6%
O=C(COc1cccc2c1CCC2=O)NCCOc1ccccc1	12.7%	-35%
Cc1ccc(NC2CCN(C(=O)Cc3cccc(F)c3)CC2)nn1	14.3%	11.3%
O=C(c1cccnc1)N1CCCC2(CCN(c3ccsc3)C2=O)C1 (configuration not stated)	7.21%	-14.1%
O=C(NCc1cc[nH]n1)NC1CCCN(c2ncccn2)C1 (configuration not stated)	-4.43%	-3.98%
Cc1csc(Nc2cc(C3CCCCN3C)nc(C)n2)n1 (configuration not stated)	-2.66%	-11.8%
Cn1cnnc1CNC(=O)Nc1cc(C(F)(F)F)c[nH]c1=O	1.79%	27.2%
CC(C)Oc1ccccc1C1CC(=O)Nc2c1cnn2C (configuration not stated)	2.79%	-6.39%
O=C(Cn1cc(-c2ccccc2)ncc1=O)Nc1ccncc1	1.91%	-0.041%
O=C(O)c1cc2c(nc1O)CC(c1cccs1)CC2=O (configuration not stated)	2.79%	-19.6%
COc1cccc(OCC(=O)NS(=O)(=O)c2ccc(C)s2)c1	1.83%	-6.18%
Cc1cn(CC(=O)NC2CCN(C(=O)C3CC3)CC2)c2ccccc12	2.13%	6.97%
CCN1CC(C(=O)NCc2ccccc2-n2cccn2)CC1=O (configuration not stated)	7.12%	20.1%
Cc1cc(C(=O)NCc2ccnc(N(C)C)c2)c(C)o1	5.55%	-9.84%
CC(C)CNc1nc(C(=O)/N=c2\[nH]nc(C(C)(C)C)s2)cs1	-0.96%	-23.9%

SMILES	Percent Effect [1]	Percent Effect [2]
CC(C)c1nc(C2CCCN2Cc2ccno2)no1 (configuration not stated)	1.46%	1.7%
Cc1nccn1-c1cccc(C2CCCN(C(=O)c3cc[nH]n3)C2)n1 (configuration not stated)	-0.309%	-32.7%
CCn1cnnc1CNC(=O)N1CCN(c2cccc(OC)c2)CC1	0.152%	-10.2%
Cn1ccnc1CC1CCCN(C(=O)Nc2cccn(C)c2=O)C1 (configuration not stated)	2.75%	-3.01%
CCNC(=O)c1ccc(CNCc2c(C)nn(C)c2N(C)C)cc1	-0.75%	-25.7%
CCc1ccc(O)c(C(=O)NC2CCN(C(=O)OC)CC2)c1	-2.88%	-48.7%
OC(COCc1ccc(Cl)cc1)CN1CCC(c2ccn[nH]2)CC1 (configuration not stated)	-1.57%	-33%
CC(C)c1noc(CN(Cc2cccs2)C2CC2)n1	-0.416%	-48.4%
OC(CN1CCN(Cc2ccc(F)cc2)CC1)C1CC1 (configuration not stated)	-7.53%	-3.92%
Cc1[nH]ccc1C(=O)Nc1cccc(CN2CCC(CO)CC2)c1	-1.71%	-43.9%
Cc1ccc(C(=O)NCCCNS(C)(=O)=O)cc1-n1cccc1	-0.21%	-17.9%
CC(Cn1ccnc1)NC(=O)C1(c2ccc(F)cc2)CC1 (configuration not stated)	-1.46%	2.06%
O=C(N1CCOCC1)[C@@]12CCO[C@@H]1CCN(CC1CCCCC1)C2	-2.47%	-36.5%
Cc1cc2c(=O)n3c(nc2s1)CCN(Cc1ccncc1)CC3	-2.01%	-22.9%
CC(C)Cc1noc(CN2CCC(NC(=O)c3cccs3)CC2)n1	1.37%	-32.8%
Cc1ccc(Cn2ccc(NS(C)(=O)=O)n2)cc1	2.05%	-19.8%
Cc1ccc(CN2CCCn3c(nc(Cn4cncn4)cc3=O)C2)s1	-1.14%	-10.9%
CN(C)S(=O)(=O)N1CCN(C(=O)c2ccc3ccn(C)c3c2)CC1	-0.254%	4.4%
CCN1CC2(CC1=O)CN(Cc1cnn(C)c1)CCN(C(C)=O)C2 (configuration not stated)	1.68%	-2.37%
O=C(NCc1cc(O)ncn1)C1COc2ccccc2C1 (configuration not stated)	-3.92%	12.8%
CNC(=O)CC1CCN(Cc2nc(-c3ccc(SC)cc3)oc2C)CC1	-1.17%	-3.87%
COCC(=O)N1CCC(c2cc(C(F)(F)F)n3ccnc3n2)CC1	-2.99%	-10.9%
CC(C)CCN1Cc2c(C(=O)O)ncn2-c2ccccc2S1(=O)=O	-0.474%	-10.7%
O=C(c1ccc[nH]1)N1CCN(CC2CCOc3ccccc3C2)CC1 (configuration not stated)	4.96%	-20.9%
Cc1cc(C)c(CNC(=O)NCC2CCCN2C)c(=O)[nH]1 (configuration not stated)	-1.7%	26.6%
CC(NC(=O)Nc1cccnc1N1CCCC1)c1nncn1C (configuration not stated)	-2.86%	7.91%

SMILES	Percent Effect [1]	Percent Effect [2]
COCCN(C)Cc1ccc(OC)c(OC(F)F)c1	2.53%	-37.4%
Cc1nnc2n1CCN(CCOc1ccccc1)C2	-6.3%	-21.5%
CC1CN(Cc2noc(C3CC3)n2)CCN1Cc1nccn1C (configuration not stated)	-4.25%	-11.1%
CCNc1cc2c(nn1)CCN(C(=O)c1ccc(CNC(C)=O)o1)C2	5.42%	-44.4%
O=C(NCCNc1ncccn1)C1CCN(c2ncccn2)CC1	-0.874%	5.72%
O=C(c1ccc(F)c(F)c1)N1CCCSCC1CN1CCCC1 (configuration not stated)	3.66%	2.2%
COC1CC2(CCN(Cc3ccc4c(c3)OCO4)CC2)C1	-2.25%	-2.07%
COc1ccc(CN2CCc3nc(C4CCCCN4C)ncc3C2)cc1 (configuration not stated)	3.22%	-19.9%
COCCc1noc(CN2CCCC2c2c(C)nn(C)c2C)n1 (configuration not stated)	-7.13%	10.3%
CCc1nnsc1C(=O)NCCn1nc2ccccn2c1=O	-6.91%	-19.6%
O=C(Cn1ccc2sccc2c1=O)NCc1ccc2c(c1)OCO2	0.0437%	-8.21%
O=C(CCc1ccccc1)NCC1CCN(Cc2ccsc2)CC1	-3.19%	-9.05%
O=C(NC1CCCC1)[C@@H]1CN(Cc2nccs2)C[C@H]2OCC[C@H]21	4.4%	-7.97%
Cc1cn2c(n1)CCC(NC(=O)c1cc(Br)cn1C)C2 (configuration not stated)	-1.87%	-34.8%
CC(C)(CNC(=O)NCCOc1cccc(F)c1)C(N)=O	-1.21%	28.8%
CC1=N[C@@]2(CC[C@@H]3CN(S(=O)(=O)CC(C)C)C[C@@H]32)C(=O)N1CC(C)C	-0.749%	9.05%
Cn1ccc(C(=O)NC2CCC23CCN(C(=O)N2CCCC2)CC3)c1 (configuration not stated)	-3.32%	-4.99%
O=C([C@@H]1COC[C@H]2CN(C3CCOCC3)C[C@H]21)N1CCCCO1	6.99%	-23.5%
CC(=O)NCCNC(=O)N(C)Cc1ccc2c(c1)OCCO2	-4.52%	15.2%
Cc1noc([C@@H]2CC[C@@H]3[C@@H](CCN3S(=O)(=O)C3CC3)O2)n1	0.155%	-17.9%
O=C(NCC1CC1)C1CN(C(=O)c2cccnc2)CC12CCOCC2 (configuration not stated)	-2.58%	-10.2%
COc1ccsc1C(=O)N1CCCC(n2nc(C)nc2C)C1 (configuration not stated)	0.571%	6.02%
COc1ccccc1CCNC(=O)CN1CCCC1c1noc(C)n1 (configuration not stated)	-3.12%	34.4%
